Data: PubChem BioAssay (NCATS)
Values joined by “and” are separate entries in the source; they are usually repeats but may differ in a detail not shown here. Equal entries are not always repeated. Results filed as inconclusive are left out. Some compounds were tested as several samples or in several runs, with calls that do not always agree. Active and inactive are the calls of the source. Unless noted, calls follow the shape of the full dose curve.

Key:
[1] = qHTS drug screen for cell cycle checkpoint inhibitors in PARPi-resistant BRCA-mutant ovarian cancer cell lines. (AID 1963452); details: PEO1/OlaR viability, CellTiter-Glo luminescence, 96 h; for Z-AUC: stronger effect = lower value
Summary of the method: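 PEO1, PEO4 and PEO1/OlaR ovarian cancer cells, 600 per well, exposed 96 h at 37C to a dilution series. Viability read by CellTiter-Glo luminescence, normalized to DMSO and empty wells; activity summarized as Z-AUC.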

[2] = qHTS profiling for inhibitors of Plasmodium falciparum proliferation (AID 504749; active = well fitted inhibition curve with a large enough effect; also: nearly all actives have a fitted effect of over 60% in size); details: P. falciparum in erythrocytes, SYBR Green DNA, 72 h
Summary of the method: (§1)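 Parasite proliferation within erythrocytes, 72 h exposure. Endpoint: SYBR Green I fluorescence after overnight lysis at room temperature. Controls: 0.29 uM artemisinin, DMSO.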

3D7 = experiment: as above; details: P. falciparum in erythrocytes, SYBR Green DNA, 72 h; series mostly up to 28.7 µM
Summary of the method: as §1

7G8 = experiment: as above; details: P. falciparum in erythrocytes, SYBR Green DNA, 72 h; series mostly up to 28.7 µM
Summary of the method: as §1

AA1029 = experiment: as above; details: P. falciparum in erythrocytes, SYBR Green DNA, 72 h; series mostly up to 28.7 µM
Summary of the method: as §1

AS120 = experiment: as above; details: P. falciparum in erythrocytes, SYBR Green DNA, 72 h; series mostly up to 28.7 µM
Summary of the method: as §1

[3] = qHTS for identification of novel therapeutic agents for treatment of microphthalmiaassociated transcription factor (MiT) renal cell carcinoma (RCC) (AID 1963991); details: CellTiter-Glo, 48 h; for z-score: stronger effect = lower value; for Potency: active = Z-AUC below -0.8 in all three lines
Summary of the method: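 Three TFE3-fusion RCC cell lines (UOK109, UOK124, UOK145), 500 cells/well, were exposed to the 1912-compound MIPE 4.0 library for 48 hours at 37 C. Viability was read by CellTiter-Glo luminescence, normalised to DMSO (100%) and empty wells (0%), with 11-concentration curve fits.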

[4] = measured here: PEO1 parental Z-AUC
[5] = TFE3-RCC UOK109 viability, measured here: UOK109 Z-AUC
[6] = TFE3-RCC viability, measured here: UOK124 Z-AUC
[7] = TFE3-RCC viability, measured here: UOK145 Z-AUC
Potency is read from the fitted curve at half-maximal effect.

SMILES: CN1C(C(=O)Nc2ccccn2)=C(O)c2sc(Cl)cc2S1(=O)=O
- Z-AUC [1]: 0.627 (inactive)
- Z-AUC [1, 4]: 0.551
- Z-AUC ([1]; measured here: PEO4 Z-AUC): 0.669

SMILES: C[C@H]1[C@@H](OC(=O)CCC(=O)O)O[C@@H]2O[C@@]3(C)CC[C@@H]4[C@H](C)CC[C@@H]1[C@@]24OO3
- Z-AUC [1]: -0.162 (inactive)
- Z-AUC [1, 4]: -0.815
- Z-AUC ([1]; measured here: PEO4 Z-AUC): -0.572

SMILES: CC(=O)SCC(Cc1ccccc1)C(=O)NCC(=O)OCc1ccccc1 (configuration not stated)
- Z-AUC [1]: 0.0229 (inactive)
- Z-AUC [1, 4]: 1.28
- Z-AUC ([1]; measured here: PEO4 Z-AUC): 0.777

SMILES: Cn1c(Nc2ccc(C(F)(F)F)cc2)nc2cc(Oc3ccnc(-c4ncc(C(F)(F)F)[nH]4)c3)ccc21
- Z-AUC [1]: -0.152 (inactive)
- Z-AUC [1, 4]: -0.11
- Z-AUC ([1]; measured here: PEO4 Z-AUC): -1.19

SMILES: CC(N[C@H]1CCCC[C@H]1NC(=O)c1ccc(Cl)cc1)c1cccc2ccccc12 (some centres not stated)
- Z-AUC [1]: 0.148 (inactive)
- Z-AUC [1, 4]: 0.0458
- Z-AUC ([1]; measured here: PEO4 Z-AUC): 0.472

SMILES: Cc1ccc2nc(NCCN)c3ncc(C)n3c2c1
- Z-AUC [1]: 0.876 (inactive)
- Z-AUC [1, 4]: 0.537
- Z-AUC ([1]; measured here: PEO4 Z-AUC): 1.09

SMILES: O=C(O)CCCCC(CCSCc1ccccc1)SCc1ccccc1 (configuration not stated)
- Z-AUC [1]: 1.05 (inactive)
- Z-AUC [1, 4]: 1.63
- Z-AUC ([1]; measured here: PEO4 Z-AUC): 1.32

SMILES: CC(O)(C#Cc1ccc2c(c1)N(c1nc(N)ncc1Cl)CC2)c1nccs1 (configuration not stated)
- Z-AUC [1]: -0.29 (inactive)
- Z-AUC [1, 4]: -0.463
- Z-AUC ([1]; measured here: PEO4 Z-AUC): -0.647

SMILES: O=C(CCCCCCC(=O)Nc1cccnc1)NO
- Z-AUC [1]: 0.519 (inactive)
- Z-AUC [1, 4]: 0.211
- Z-AUC ([1]; measured here: PEO4 Z-AUC): 0.136

SMILES: N#Cc1cc(NC(=O)Nc2nnc(-c3ccncc3)s2)ccc1-c1cn[nH]c1
- Z-AUC [1]: -0.0161 (inactive)
- Z-AUC [1, 4]: 0.0346
- Z-AUC ([1]; measured here: PEO4 Z-AUC): 0.15

SMILES: c1ccc2c(Oc3nc(Nc4ccc(N5CCOCC5)cc4)c4ncn(C5CCCCC5)c4n3)cccc2c1
- Z-AUC [1]: 1.71 (inactive)
- Z-AUC [1, 4]: 1.4
- Z-AUC ([1]; measured here: PEO4 Z-AUC): 1.58

SMILES: O=C1NCCc2[nH]c(-c3ccncc3)cc21
- Z-AUC [1]: -1.33 (inactive)
- Z-AUC [1, 4]: -1
- Z-AUC ([1]; measured here: PEO4 Z-AUC): -1.61

SMILES: Nc1nc(=O)n([C@H]2C[C@H](O)[C@@H](CO)O2)cc1F
- Z-AUC [1]: -1.47 (inactive)
- Z-AUC [1, 4]: -1.19
- Z-AUC ([1]; measured here: PEO4 Z-AUC): -0.999

SMILES: COc1cccc2c1C(=O)c1c(O)c3c(c(O)c1C2=O)C[C@@](O)(C(=O)CO)C[C@@H]3O[C@H]1C[C@H](N)[C@H](OC2CCCCO2)[C@H](C)O1 (some centres not stated)
- Potency [1]: 0.245 µM (active)
- Z-AUC [1]: 0.402 (inactive)
- Z-AUC [1, 4]: -0.769 and -1.75
- Z-AUC ([1]; measured here: PEO4 Z-AUC): 0.0749 and -1.06
- Potency ([2]; parasite line A): 3.16 µM (active)
- Potency ([2]; parasite line B): 4.47 µM (active)
- Potency (3D7): 2.24 µM (active)
- Potency (7G8): 0.794 µM (active)
- Potency (AA1029): 3.55 µM (active)
- Potency (AS120): 2.51 µM (active)

SMILES: CC1=C(C(=O)Nc2cc3cn[nH]c3cc2F)C(c2ccc(Cl)cc2F)N=C(c2ccnc(Cl)c2)N1 (configuration not stated)
- Z-AUC [1]: 0.0424 (inactive)
- Z-AUC [1, 4]: 0.693
- Z-AUC ([1]; measured here: PEO4 Z-AUC): 0.963

SMILES: CS(=O)(=O)N1CCc2c(-c3cnc(N)nc3)nc(N3CCOCC3)nc21
- Z-AUC [1]: -0.521 (inactive)
- Z-AUC [1, 4]: -0.562
- Z-AUC ([1]; measured here: PEO4 Z-AUC): 0.0155

SMILES: CCOC(=O)[C@@H](N)Cc1ccc(-c2cc(O[C@H](c3ccc(Cl)cc3-n3ccc(C)n3)C(F)(F)F)nc(N)n2)cc1
- Z-AUC [1]: -0.389 (inactive)
- Z-AUC [1, 4]: -0.62
- Z-AUC ([1]; measured here: PEO4 Z-AUC): -0.32

SMILES: Cn1cc(-c2cnn3c(N)c(Br)c([C@H]4CCCNC4)nc23)cn1
- Potency [1]: 3.47 µM (active)
- Z-AUC [1]: -0.529 (inactive)
- Z-AUC [1, 4]: 0.414 and -1.48
- Z-AUC ([1]; measured here: PEO4 Z-AUC): 0.266 and -1.31

SMILES: CC(C)c1cc(C(C)C)c(CC(=O)NS(=O)(=O)Oc2c(C(C)C)cccc2C(C)C)c(C(C)C)c1
- Z-AUC [1]: 0.134 (inactive)
- Z-AUC [1, 4]: 0.546
- Z-AUC ([1]; measured here: PEO4 Z-AUC): 1.13

SMILES: c1cncc(CN2CCC(n3ncc4c(N5CCOCC5)nc(-c5ccc6[nH]ccc6c5)nc43)CC2)c1
- Z-AUC [1]: -0.587 (inactive)
- Z-AUC [1, 4]: -0.0764
- Z-AUC ([1]; measured here: PEO4 Z-AUC): -0.549

SMILES: C=C[C@@H]1CN2CCC1C[C@H]2[C@H](O)c1ccnc2ccc(OC)cc12 (some centres not stated)
- Z-AUC [1]: -0.116 (inactive)
- Z-AUC [1, 4]: 0.594
- Z-AUC ([1]; measured here: PEO4 Z-AUC): 0.97
- z-score [3, 5]: 0.232
- z-score [3, 6]: 0.335
- z-score [3, 7]: 0.288

SMILES: COc1ccc(Nc2nccc(NCCO)n2)cc1
- Z-AUC [1]: 1.22 (inactive)
- Z-AUC [1, 4]: 0.748
- Z-AUC ([1]; measured here: PEO4 Z-AUC): 0.763

SMILES: c1ccc(CNc2nc(NCc3ccccc3)c3ccccc3n2)cc1
- Z-AUC [1]: 0.198 (inactive)
- Z-AUC [1, 4]: -0.502
- Z-AUC ([1]; measured here: PEO4 Z-AUC): -0.739

SMILES: CC(C)NC[C@@H](C(=O)N1CCN(c2ncnc3c2[C@H](C)C[C@H]3O)CC1)c1ccc(Cl)cc1
- Z-AUC [1]: 1.25 (inactive)
- Z-AUC [1, 4]: 1.5
- Z-AUC ([1]; measured here: PEO4 Z-AUC): 1.13

SMILES: Nc1ccn(C2CO[C@H](CO)O2)c(=O)n1 (some centres not stated)
- Z-AUC [1]: 0.13 (inactive)
- Z-AUC [1, 4]: 0.905
- Z-AUC ([1]; measured here: PEO4 Z-AUC): 0.884
- z-score [3, 5]: 1.41
- z-score [3, 6]: 1.05
- z-score [3, 7]: 1.04

SMILES: NC(=NCCCCCCN=C(N)N=C(N)Nc1ccc(Cl)cc1)N=C(N)Nc1ccc(Cl)cc1
- Z-AUC [1]: 0.994 (inactive)
- Z-AUC [1, 4]: 0.0732
- Z-AUC ([1]; measured here: PEO4 Z-AUC): -0.00855

SMILES: COc1ccc(S(=O)(=O)Nc2cc(-c3c(O)ccc4ccccc34)c(O)c3ccccc23)cc1
- Z-AUC [1]: 0.502 (inactive)
- Z-AUC [1, 4]: 0.417
- Z-AUC ([1]; measured here: PEO4 Z-AUC): 0.118

SMILES: CCCCCCCCCCCCc1ccc(S(=O)(=O)Nc2nncs2)cc1
- Z-AUC [1]: -0.392 (inactive)
- Z-AUC [1, 4]: 0.179
- Z-AUC ([1]; measured here: PEO4 Z-AUC): 0.202

SMILES: Cn1cnc2c(F)c(Nc3ccc(Br)cc3F)c(C(=O)NOCCO)cc21
- Z-AUC [1]: -0.612 (inactive)
- Z-AUC [1, 4]: -0.742
- Z-AUC ([1]; measured here: PEO4 Z-AUC): -0.428

SMILES: COc1cc(C)c(Sc2cnc(NC(=O)c3ccc(CNC(C)C(C)(C)C)cc3)s2)cc1C(=O)N1CCN(C(C)=O)CC1 (configuration not stated)
- Z-AUC [1]: -0.0176 (inactive)
- Z-AUC [1, 4]: -0.233
- Z-AUC ([1]; measured here: PEO4 Z-AUC): -0.809

SMILES: Cn1cc(-c2ccc3ncc(Cc4ccc5ncccc5c4)n3n2)cn1
- Z-AUC [1]: 0.547 (inactive)
- Z-AUC [1, 4]: 0.877
- Z-AUC ([1]; measured here: PEO4 Z-AUC): 0.786
- z-score [3, 5]: -0.236
- z-score [3, 6]: 0.125
- z-score [3, 7]: -0.113

SMILES: O=C1c2cccc(O)c2C(=O)c2c(O)cc(CO)cc21
- Z-AUC [1]: 0.225 (inactive)
- Z-AUC [1, 4]: -0.222
- Z-AUC ([1]; measured here: PEO4 Z-AUC): -0.301
- z-score [3, 5]: 0.181
- z-score [3, 6]: 0.143
- z-score [3, 7]: 0.0189

SMILES: C#CCC(Cc1cnc2nc(N)nc(N)c2n1)c1ccc(C(=O)N[C@@H](CCC(=O)O)C(=O)O)cc1 (some centres not stated)
- Potency [1]: 0.0078 µM (active)
- Z-AUC [1, 4]: -2.32
- Z-AUC ([1]; measured here: PEO4 Z-AUC): -1.96
- Potency ([3]; TFE3-RCC UOK109 viability): 0.132 µM (active)
- z-score [3, 5]: -1.2
- z-score [3, 6]: -2.51
- z-score [3, 7]: -2.95

SMILES: CC(C(C)N1CC(=O)NC(=O)C1)N1CC(=O)NC(=O)C1 (configuration not stated)
- Z-AUC [1]: 0.386 (inactive)
- Z-AUC [1, 4]: 0.374
- Z-AUC ([1]; measured here: PEO4 Z-AUC): 0.397
- z-score [3, 5]: -0.243
- z-score [3, 6]: -1.76
- z-score [3, 7]: -0.193

SMILES: CC(C)C[C@H](NC(=O)CNC(=O)c1cc(Cl)ccc1Cl)B1OC(=O)CC(CC(=O)O)(C(=O)O)O1 (some centres not stated)
- Potency [1]: 0.0436 µM (active)
- Z-AUC [1, 4]: -3.29
- Z-AUC ([1]; measured here: PEO4 Z-AUC): -3.23
- Potency ([3]; TFE3-RCC UOK109 viability): 0.0833 µM (active)
- z-score [3, 5]: -1.14
- z-score [3, 6]: -3.62
- z-score [3, 7]: -2.91

SMILES: CCN(C(=O)c1c(O)c2c(Cl)cccc2n(C)c1=O)c1ccccc1
- Z-AUC [1]: -0.417 (inactive)
- Z-AUC [1, 4]: -0.714
- Z-AUC ([1]; measured here: PEO4 Z-AUC): -1.09
- z-score [3, 5]: 0.408
- z-score [3, 6]: 0.904
- z-score [3, 7]: 0.468
